Experimental data reported in PMC5540273 (PLoS ONE, 2017).

Assays:
Settings in all cases: concentration: 1 μM, replicates: in singlicate; n = 1
CDK4-cyclinD3 = tested on: CDK4-cyclinD3
CDK4 = tested on: CDK4
CDK5 = tested on: CDK5
CDK7 = tested on: CDK7
CDK8 = tested on: CDK8
CDK9 = tested on: CDK9
CDKL1 = tested on: CDKL1
CDKL2 = tested on: CDKL2
CDKL3 = tested on: CDKL3
CDKL5 = tested on: CDKL5
CHEK1 = tested on: CHEK1
CHEK2 = tested on: CHEK2
CIT = tested on: CIT
CLK1 = tested on: CLK1
CLK2 = tested on: CLK2
CLK3 = tested on: CLK3
CLK4 = tested on: CLK4
CSF1R-autoinhibited = tested on: CSF1R-autoinhibited
CSF1R = tested on: CSF1R
CSK = tested on: CSK
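Note: KINOMEscan kinase panel screen.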

Structure (SMILES) | %Inh (CDK4-cyclinD3) [%] | %Inh (CDK4) [%] | %Inh (CDK5) [%] | %Inh (CDK7) [%] | %Inh (CDK8) [%] | %Inh (CDK9) [%] | %Inh (CDKL1) [%] | %Inh (CDKL2) [%] | %Inh (CDKL3) [%] | %Inh (CDKL5) [%] | %Inh (CHEK1) [%] | %Inh (CHEK2) [%] | %Inh (CIT) [%] | %Inh (CLK1) [%] | %Inh (CLK2) [%] | %Inh (CLK3) [%] | %Inh (CLK4) [%] | %Inh (CSF1R-autoinhibited) [%] | %Inh (CSF1R) [%] | %Inh (CSK) [%]
COc1ccc(Nc2nccc(N3CCC(NC(=O)Nc4cccc(C(C)=O)c4)C3)n2)cc1 (stereo not drawn) [GSK1379731] | 0 | 8 | 0 | 0 | 61 | 0 | 1 | 43 | 0 | 0 | 0 | 0 | 0 | 5 | 0 | 5 | 2 | 0 | 0 | 0
Cc1nnc(-c2ccc3ncc(-c4ccc(S(C)=O)cc4)n3c2)o1 (stereo not drawn) | 0 | 0 | 0 | 0 | 13 | 0 | 0 | 4 | 2 | 10 | 0 | 0 | 38 | 0 | 0 | 0 | 0 | 7 | 17 | 0
NCC(NC(=O)c1cc(-c2cn[nH]c2)c(-c2ccnc3[nH]ccc23)s1)c1ccccc1.O=C(O)C(F)(F)F.O=C(O)C(F)(F)F (stereo not drawn) [GSK1325775] | 41 | 0 | 0 | 93.7 | 33 | 64 | 34 | 53 | 68 | 48 | 37 | 86 | 96.6 | 74 | 68 | 70 | 66 | 0 | 26 | 10
Fc1ccc(-c2nn3c(OCC(F)(F)F)cccc3c2-c2ccncc2)cc1 [GW514784] | 0 | 46 | 0 | 0 | 57 | 0 | 8 | 4 | 0 | 0 | 0 | 30 | 99.1 | 2 | 0 | 0 | 0 | 36 | 0 | 0
O=C(NCCCN1CCOCC1)c1cccc(Nc2nccc(Nc3ccc(Oc4ccccc4)cc3)n2)c1 [GW663929] | 0 | 16 | 0 | 20 | 34 | 19 | 5 | 28 | 0 | 0 | 9 | 40 | 9 | 22 | 28 | 0 | 11 | 9 | 33 | 88
Cn1cc(-c2ccc3c(c2)CCN3C(=O)Cc2ccccc2Cl)c2c(N)ncnc21 [GSK2608885] | 0 | 22 | 0 | 1 | 7 | 0 | 0 | 17 | 0 | 10 | 35 | 4 | 65 | 25 | 0 | 1 | 0 | 0 | 99.8 | 97.6
Cc1cccc(-c2nc(Nc3ccc4ncsc4c3)c3ccccc3n2)n1 [GW867588] | 0 | 7 | 0 | 17 | 43 | 3 | 1 | 0 | 1 | 0 | 0 | 7 | 13 | 1 | 9 | 0 | 0 | 4 | 0 | 3
O=C(Nc1cccc(-c2nn3ncccc3c2-c2ccnc(Nc3cccc(C(F)(F)F)c3)n2)c1)c1c(F)cccc1F [GSK299495] | 9 | 18 | 0 | 0 | 24 | 0 | 0 | 14 | 0 | 0 | 5 | 0 | 0 | 18 | 100 | 0 | 25 | 8 | 98.1 | 88
c1ccc(-c2n[nH]cc2-c2ccnc3ccccc23)nc1 [GW271431] | 0 | 0 | 0 | 0 | 5 | 0 | 7 | 5 | 0 | 6 | 5 | 0 | 41 | 28 | 7 | 55 | 20 | 11 | 6 | 0
C[C@@H](Oc1cc(-n2cnc3ccc(NC(=O)NC(C)(C)C)cc32)sc1C(N)=O)c1ccccc1Cl [GSK346294] | 1 | 34 | 0 | 0 | 45 | 0 | 14 | 5 | 0 | 0 | 10 | 19 | 0 | 18 | 7 | 22 | 40 | 15 | 6 | 1
NS(=O)(=O)c1cccc(-c2ccc3nccc(-c4cccc(S(N)(=O)=O)c4)c3c2)c1 [GW867253] | 0 | 19 | 0 | 4 | 36 | 0 | 27 | 16 | 20 | 5 | 0 | 0 | 0 | 0 | 25 | 0 | 1 | 0 | 0 | 0
CC(C)(C)n1cnc2c(N)ncnc21 [SKF-97359] | 0 | 0 | 0 | 0 | 66 | 0 | 0 | 28 | 0 | 0 | 0 | 2 | 32 | 14 | 0 | 0 | 11 | 28 | 0 | 0
CN1c2ccc(NCc3ccc(F)cc3)cc2-c2c(cnn2C)S1(=O)=O | 0 | 0 | 6 | 0 | 62 | 15 | 20 | 19 | 0 | 0 | 0 | 0 | 0 | 0 | 0 | 0 | 0 | 1 | 0 | 0
COc1cc2ncn(-c3cc(OCc4sccc4Cl)c(C(N)=O)s3)c2cc1OC [GSK448459] | 0 | 12 | 0 | 0 | 69 | 0 | 23 | 33 | 0 | 0 | 0 | 6 | 27 | 39 | 23 | 2 | 14 | 0 | 18 | 10
Cc1c2ccc(N(C)c3ccnc(Nc4cccc(S(N)(=O)=O)c4)n3)cc2nn1Cc1ccccc1.Cl.Cl [GW787226] | 0 | 2 | 0 | 3 | 0 | 3 | 0 | 39 | 10 | 0 | 0 | 8 | 6 | 0 | 12 | 0 | 0 | 64 | 100 | 9
